# Most compounds without a hit are left out; they make up all but 9.2% or so of the library.
# SMN2 splice up: qHTS Assay for Enhancers of SMN2 Splice Variant Expression; HEK293 SMN2-luciferase splicing reporter, luminescence, 30-36 h; Potency, µM (highest dose often 46.1 µM), actives largely listed as activators; actives 2.8% (n = 210,000); AID 1458, 2008; note: nearly all actives have a fitted effect of over 55% in size
#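 HEK293 cells carry an SMN2 minigene-luciferase reporter in which exon 7 inclusion puts luciferase in frame. Cells were seeded at 2000 cells/well, attached for 10-12 hours, then exposed to compounds for 30-36 hours at 37C before ONE-Glo luminescence.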
# NPC1 promoter act: qHTS Assay for NPC1 Promoter Activators | actives 2.4% (n = 320,000) | Potency, µM (top dose mostly 9.22 µM), actives largely listed as activators | Huh7 NPC1 promoter luciferase reporter, 24 h; note: nearly all actives have a fitted effect of over 60% in size
#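 Stable NPC1-promoter luciferase Huh7 line; cpd (DMSO) 24 h, 37 °C, 5% CO2; Amplite luciferase reagent 10 min RT; luminescence readout. qHTS format.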
# ELG1 DNA repair: qHTS screen for small molecules that inhibit ELG1-dependent DNA repair in human embryonic kidney (HEK293T) cells expressing luciferase-tagged ELG1; AID 504467, 2011; HEK293T ELG1-luciferase reporter, luminescence, 16 h; DNA damage induced by 5-fluorouridine; Potency, µM (series often up to 46.1 µM), hits mostly inhibitors; actives 2.3% (n = 330,000); note: nearly all actives have a fitted effect of over 55% in size
#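 Quantitative HTS, concentration-response format. 2,000 cells/well co-treated with 5-fluorouridine and compound, 16 hr in 5% CO2 at 37 °C; ONE-Glo luminescence read after 30 min.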
# ELG1 genotoxic: qHTS screen for small molecules that induce genotoxicity in human embryonic kidney (HEK293T) cells expressing luciferase-tagged ELG1; HEK293T ELG1-luciferase reporter, luminescence, 16 h; Potency, µM (doses to about 46 µM), hits mostly activators; actives 1.3% (n = 330,000); AID 504466, 2011; note: nearly all actives have a fitted effect of over 60% in size
#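 16 hr compound incubation (37 °C, 5% CO2) of HEK293T cells carrying luciferase-tagged ELG1; luciferase then measured by ONE-Glo luminescence after 30 min at RT.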
# Rab9 promoter act: qHTS Assay for Rab9 Promoter Activators | Potency, µM (titrated, usually from 9.22 µM), usual class: activators | actives 2.8% (n = 320,000) | AID 485297, 2010 | Huh7 Rab9 promoter-luciferase reporter, luminescence, 24 h; note: nearly all actives have a fitted effect of over 60% in size
#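 Promoter activation is measured as luciferase luminescence in Huh7 cells stably transfected with a Rab9 promoter–luciferase construct, following 24 h compound exposure at 37 °C and 10 min reagent incubation at ambient temperature.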
# FLuc counter: qHTS profiling assay for firefly luciferase inhibitor/activator using purifed enzyme and Km concentrations of substrates (counterscreen for miR-21 project); Luciferin 4-monooxygenase (Photinus pyralis), P08659; purified FLuc, Km substrates, luminescence inhibition; Potency, µM (highest dose often 57.5 µM), most hits filed as inhibitors; actives 6.9% (n = 360,000); AID 588342, 2011; note: nearly all actives have a fitted effect of over 55% in size
# Target sequence (P08659 whole entry, looked up): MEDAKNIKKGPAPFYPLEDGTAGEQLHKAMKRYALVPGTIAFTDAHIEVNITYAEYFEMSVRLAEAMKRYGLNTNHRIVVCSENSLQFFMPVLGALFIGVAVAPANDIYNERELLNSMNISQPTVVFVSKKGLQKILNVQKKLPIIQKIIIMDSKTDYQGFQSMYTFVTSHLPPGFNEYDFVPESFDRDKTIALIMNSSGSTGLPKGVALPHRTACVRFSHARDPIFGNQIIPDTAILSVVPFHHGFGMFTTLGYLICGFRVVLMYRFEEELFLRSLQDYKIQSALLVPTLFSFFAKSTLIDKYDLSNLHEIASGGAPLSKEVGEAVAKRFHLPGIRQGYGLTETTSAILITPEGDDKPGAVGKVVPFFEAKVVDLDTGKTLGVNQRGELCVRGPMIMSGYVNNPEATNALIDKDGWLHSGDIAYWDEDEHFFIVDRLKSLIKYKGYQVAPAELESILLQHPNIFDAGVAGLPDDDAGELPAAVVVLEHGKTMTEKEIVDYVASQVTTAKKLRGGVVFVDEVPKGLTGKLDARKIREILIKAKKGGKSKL
#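 Biochemical qHTS of compounds, final roughly 60 µM downward over six points, against 10 nM purified firefly luciferase using Km concentrations of substrates (10 uM D-luciferin, 10 uM ATP) in Tris acetate pH 7.5 buffer; luminescence output.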
# Numbers stand for hits; n = inactive; u = inconclusive; x = no result given. Calls come from the whole dose curve; as a rule, active = well fitted curve in the direction sought with a large enough effect; inconclusive = small, poorly fitted or top-dose-only effect, or another doubt; inactive = no such curve, though single readings can be large; an effect the other way counts as inactive or inconclusive.
SMILES,SMN2 splice up,NPC1 promoter act,ELG1 DNA repair,ELG1 genotoxic,Rab9 promoter act,FLuc counter
Cc1ccccc1NC(=O)c1ccc2c(c1)C(=O)N(CC(C)C)C2=O,x,n,n,n,n,n
C/C(=N/N=C/c1ccc(N(C)C)cc1)c1ccccc1,0.5µM,0.28µM,u,0.37µM,0.11µM,0.17µM
COc1ccc(Nc2ncnc3sccc23)cc1,x,u,u,n,u,23.9µM
CC1CCN(c2nc3ccc(C(=O)NCc4ccc(Cl)cc4)cc3s2)CC1,n,x,x,x,x,11µM
CN(C)S(=O)(=O)N1CCC(Oc2ccc(C(=O)NC3Cc4ccccc4C3)cc2)CC1,x,n,n,n,n,u
COc1ccc(-c2cccc(NC(=O)COc3ccc(Cl)cc3)c2)nn1,x,n,n,n,n,21µM
CC(C)Oc1ccc(CNC(=O)c2ccc(CN3CC(=O)N4CCCCC4C3=O)cc2)cc1 (stereo not drawn),x,x,x,x,x,n
CCOc1ccc(NC(=O)c2nccnc2CO)cc1,8.9µM,1.4µM,u,u,2.8µM,9.5µM
Cc1ccc(/C=N/NC(=O)Cc2cccn2C)cc1,x,n,u,n,u,u
Cc1ccc(C)c(NC(=O)CN(C)C(=O)c2cc(-c3cccs3)nn2-c2ccccc2)c1,x,n,n,n,n,n
COc1ccc(/C(C)=N/Nc2ccc(C(=O)O)cc2)cc1OC,u,0.63µM,u,u,1.3µM,6.7µM
COc1ccccc1Cn1cc(C(=O)c2ccc(F)cc2)c(=O)c2cc3c(cc21)OCO3,n,x,x,x,x,n
Cc1cccc(-c2noc(-c3ccccc3C(=O)NCc3ccco3)n2)c1,x,u,n,n,u,9.5µM
Cc1ccc(S(=O)(=O)c2cnc(SCC(=O)Nc3ccc4c(c3)OCCO4)[nH]c2=O)cc1Cl,x,x,x,x,x,11µM
Cc1ccc(NC(=O)C(=O)c2c[nH]c3ccccc23)cc1,x,0.63µM,u,u,0.79µM,1.5µM
O=C(O)/C=C/c1cccnc1,x,n,n,n,n,n
O=C(NCC1CCCO1)c1ccc2nc(N3CCCCC3)sc2c1 (stereo not drawn),n,2µM,u,u,u,17µM
O=C(Nc1ccc(C(=O)c2ccccc2)cc1)c1ccccc1,x,3.5µM,u,u,2µM,11µM
CC(C)c1ccc2[nH]c(O)c(N=NC(=O)c3cccc(S(=O)(=O)N4CCCCC4)c3)c2c1,x,n,10µM,n,n,n
Cc1ccc2c(c1)N(CC(=O)OC(CC(C)C)C(=O)NC1CCCC1)C(=O)CO2 (stereo not drawn),n,n,21µM,n,n,n
Cc1ccc(C(=O)N(CC(C)C)c2nc3ccccc3s2)o1,x,n,n,n,n,u
Cc1n[nH]c(=S)n1/N=C/c1ccc(OCc2ccc(Cl)cc2Cl)cc1,u,n,u,n,n,u
Cc1ccc(C)n1-c1ccc(C(=O)Nc2ccccc2)cc1,13µM,n,n,u,u,9.5µM
CCOC(=O)c1cnc(SCCc2ccccc2)nc1N,13µM,3.2µM,u,u,1.6µM,3µM
Cc1ccc(C(=O)NCC(c2ccco2)S(=O)(=O)c2ccccc2)cc1C (stereo not drawn),x,x,x,x,x,n
SMILES,SMN2 splice up,NPC1 promoter act,ELG1 DNA repair,ELG1 genotoxic,Rab9 promoter act,FLuc counter
CC(OC(=O)/C=C/c1ccc2ccccc2n1)C(=O)Nc1ccc(S(N)(=O)=O)cc1 (stereo not drawn),x,n,u,n,n,n
CC(C)NC(=O)c1ccc2c(c1)S(=O)(=O)c1ccccc1C2=O,n,n,n,n,n,n
Cc1c(CCC(=O)O)c(=O)oc2cc3occ(-c4ccc(Br)cc4)c3cc12,x,n,n,n,n,16.9µM
O=C1CCC(C(=O)N2CCSCC2)CN1CCc1ccccc1 (stereo not drawn),x,n,u,n,n,n
Cc1cccc(C)c1NC(=O)c1cccc2c1-c1ccccc1C2=O,n,n,n,n,n,n
COc1nn(-c2ccccc2)c(=O)c(Cl)c1Cl,x,n,u,n,n,n
Cc1c(C(=O)Nc2ccc(S(=O)(=O)Nc3ncccn3)cc2)oc2ccc(Cl)cc12,x,n,n,n,n,n
O=C(O)c1ccc(N/N=C/c2cccc3cccnc23)cc1,x,0.32µM,u,u,0.28µM,0.76µM

# Screens deposited in PubChem by National Center for Advancing Translational Sciences (NCATS).
